From PubChem BioAssay (NCI)
Several values for one entry are separate records, joined by “and”; a condition that tells them apart may be missing. Identical values can stand only once. Compounds without any hit were thinned out: in the full panel of roughly 83,000, 20% have a hit.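 Cells were grown in 96-well plates and exposed to the test compound at a single concentration for 48 hours; results are reported as percent growth, with values below 10 considered active.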 Activity calls are given as the source filed them.

How the values were obtained:
Experiment in all cases: NCI-60 one-dose screen, 48 h (100 = growth as untreated, 0 = no growth, -100 = all killed)
Conditions in all cases: 10 µM unless noted
T-47D breast = test system: T-47D breast
BT-549 breast = test system: BT-549 breast
MDA-MB-435 melanoma = test system: MDA-MB-435 melanoma
SW-620 colon = test system: SW-620 colon
MCF7 breast = test system: MCF7 breast
HCT-116 colon = test system: HCT-116 colon
KM12 colon = test system: KM12 colon
HCC-2998 colon = test system: HCC-2998 colon

Measured: growth

c1ccc(CNCCNCc2ccccc2)cc1
inactive: T-47D breast 103% | BT-549 breast 107% | MDA-MB-435 melanoma 106% | SW-620 colon 107% | MCF7 breast 93.4% | HCT-116 colon 103% | KM12 colon 120%

CC1(C)COC(=S)N1
inactive: T-47D breast 99.9% | BT-549 breast 102% | MDA-MB-435 melanoma 101% | SW-620 colon 109% | MCF7 breast 105% | HCT-116 colon 105% | HCC-2998 colon 106% | KM12 colon 112%

CC[C@H](CC[C@@H](C)[C@H]1CC[C@H]2[C@@H]3CC=C4C[C@@H](O)CC[C@]4(C)[C@H]3CC[C@]12C)C(C)C
inactive: T-47D breast 97.2% and 105% | BT-549 breast 100% | MDA-MB-435 melanoma 97.4% and 99.4% | MCF7 breast 107% and 89.8% | HCT-116 colon 94.6% and 105% | HCC-2998 colon 108% | KM12 colon 106% and 98.6%

O=c1[nH]cnc2c1ncn2C1OC(CO)C(O)C1O (stereo unspecified)
inactive: T-47D breast 103% and 107% and 90.2% | BT-549 breast 103% and 123% and 109% | MDA-MB-435 melanoma 121% and 98.7% and 90.2% | SW-620 colon 107% and 113% and 89.7% | MCF7 breast 100% and 96.8% and 95.6% | HCT-116 colon 102% and 116% and 92.9% | KM12 colon 111% and 109%

Cn1cnc([N+](=O)[O-])c1Sc1ncn[nH]1
inactive: T-47D breast 94.2% | BT-549 breast 101% | MDA-MB-435 melanoma 101% | SW-620 colon 106% | MCF7 breast 102% | HCT-116 colon 101% | KM12 colon 107%

OCCN1CCCCCCC1
inactive: T-47D breast 95.6% | BT-549 breast 98.2% | MDA-MB-435 melanoma 98.4% | SW-620 colon 108% | MCF7 breast 99% | HCT-116 colon 97.1% | KM12 colon 110%

CC(=O)Nc1ccc(S(N)(=O)=O)cc1
inactive: T-47D breast 87.7% and 100% | BT-549 breast 104% | MDA-MB-435 melanoma 97.4% and 96.3% | MCF7 breast 91.8% and 93.3% | HCT-116 colon 94.2% and 93.6% | HCC-2998 colon 108% | KM12 colon 109% and 108%

NC(=O)NCCCC(N)C(=O)O (stereo unspecified)
inactive: T-47D breast 88.4% | BT-549 breast 95.7% | MDA-MB-435 melanoma 107% | SW-620 colon 107% | MCF7 breast 101% | HCT-116 colon 104% | KM12 colon 101%

Cl
inactive: T-47D breast 101% | BT-549 breast 112% | MDA-MB-435 melanoma 101% | SW-620 colon 100% | MCF7 breast 109% | HCT-116 colon 104% | HCC-2998 colon 108% | KM12 colon 112%

CC(C)NCC(O)c1ccc(O)c(O)c1 (stereo unspecified)
inactive: T-47D breast 98% and 90.5% and 102% | BT-549 breast 84.7% and 79.9% and 84% | MDA-MB-435 melanoma 104% and 105% and 101% | SW-620 colon 104% and 107% and 93% | MCF7 breast 100% and 85.1% and 109% | HCT-116 colon 100% and 93.3% and 71.7% | HCC-2998 colon 105% and 117% and 108% | KM12 colon 106% and 105%

C/C(=C\c1ccccc1)c1ccccn1
inactive: T-47D breast 94.7% | BT-549 breast 110% | MDA-MB-435 melanoma 118% | SW-620 colon 105% | MCF7 breast 68.4% | HCT-116 colon 101% | KM12 colon 95.5%

OC1COC(OCc2ccccc2)C(O)C1O (stereo unspecified)
inactive: T-47D breast 89% | BT-549 breast 105% | MDA-MB-435 melanoma 104% | SW-620 colon 109% | MCF7 breast 96% | HCT-116 colon 99.6% | KM12 colon 105%

CC(C)C(C)(C)c1ccc(O)cc1
inactive: T-47D breast 101% | BT-549 breast 110% | MDA-MB-435 melanoma 106% | SW-620 colon 101% | MCF7 breast 109% | HCT-116 colon 105% | KM12 colon 107%

CCCCOC(=O)/C=C\C(=O)NC(N)=O
inactive: T-47D breast 60.4% | BT-549 breast 63.5% | MDA-MB-435 melanoma 99.4% | SW-620 colon 57.1% | MCF7 breast 81.1% | HCT-116 colon 80.1% | KM12 colon 106%
